The list shows a part of the results. Unmarked numbers belong to inactive results. No stated cut-off is given here; in the data, active means z-score above about 6.3; inactive means the rest.
Experiment: AML12 hepatocyte cytotoxicity, counter-screen for hepatic lipid droplet formation project, imaging, DAPI nuclear morphology imaging (AID 463200);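 further: compound exposure lasted overnight at 37 °C before fixation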
Details: AML12 mouse hepatocytes, at 5 µM, active compounds read high, cells fed 100 µM oleate overnight

In order of falling z-score:
1. COc1cc(/C=N/NC(=O)Nc2ccccc2)ccc1OCCOc1ccccc1C  4.44
2. CCc1ccc(NC(=O)C(C)OC(=O)/C=C/c2cccc([N+](=O)[O-])c2)cc1 (centres undefined)  1.35
3. O=C(CN1CCc2cc3c(cc2C1)OCCCO3)Nc1ccccc1  0.947
4. CN(C)c1ccc(Nc2c3c4c(cccc4n(C)c2=O)C(=O)c2ccccc2-3)cc1  0.335
5. Cc1cc(C(=O)NC2CCCc3c2cnn3-c2cccc(C)c2C)c(C)o1 (centres undefined)  0.206
6. Cn1c(=O)[nH]c(=O)c2c1nc(N1CCN(C(c3ccccc3)c3ccccc3)CC1)n2CCO  0.0379
7. O=[N+]([O-])c1ccccc1N/N=C1\CCc2ccccc21  -0.00245
8. COc1ccc(C(C(=O)NC(C)(C)C)N(Cc2ccc(F)cc2)C(=O)CCC(=O)Nc2cc(C)on2)cc1 (centres undefined)  -0.0925
9. CCCc1ccc(-c2csc(NC(=O)Cc3cccs3)n2)cc1  -0.171
10. CCOC(=O)C1=C(CC)OC(N)=C(C#N)C1c1ccc(F)cc1F (centres undefined)  -0.275
11. COCCCNC(=O)CN1C(=O)CSc2ccc(S(=O)(=O)N3CCOCC3)cc21  -0.296
12. CCCN(CCC)c1nc2c(C)cccn2c(=O)c1/C=C1/SC(=S)N(Cc2ccco2)C1=O  -0.326
13. CC(C)(C)NC(=O)Cn1cnc2cc([N+](=O)[O-])ccc2c1=O  -1.05
14. O=C1Nc2ccc(Br)cc2/C1=N/N=C/C1=C(N2CCOCC2)C(=C\c2ccccc2)/CC1  -1.9
